# Experimental data: PMC4336329 (PLoS ONE, 2015)
# Hit rate of the full screen: of about 310,000 compounds, about 14,000 (4.5%) showed an effect of 50% or more. Effects have a minus sign here. The entries come from a sample that favours strong results as a whole.
# Target: human ether-à-go-go-related gene (hERG) potassium channel (human, UniProt Q12809)
# Assay: primary screen, population patch clamp on CHO cells stably expressing hERG; higher = less effect of the substance
# 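Further: peak tail current of the secondary pulse compared with the same well before compound.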
# Sequence of human ether-à-go-go-related gene (hERG) potassium channel (Q12809 whole entry, looked up): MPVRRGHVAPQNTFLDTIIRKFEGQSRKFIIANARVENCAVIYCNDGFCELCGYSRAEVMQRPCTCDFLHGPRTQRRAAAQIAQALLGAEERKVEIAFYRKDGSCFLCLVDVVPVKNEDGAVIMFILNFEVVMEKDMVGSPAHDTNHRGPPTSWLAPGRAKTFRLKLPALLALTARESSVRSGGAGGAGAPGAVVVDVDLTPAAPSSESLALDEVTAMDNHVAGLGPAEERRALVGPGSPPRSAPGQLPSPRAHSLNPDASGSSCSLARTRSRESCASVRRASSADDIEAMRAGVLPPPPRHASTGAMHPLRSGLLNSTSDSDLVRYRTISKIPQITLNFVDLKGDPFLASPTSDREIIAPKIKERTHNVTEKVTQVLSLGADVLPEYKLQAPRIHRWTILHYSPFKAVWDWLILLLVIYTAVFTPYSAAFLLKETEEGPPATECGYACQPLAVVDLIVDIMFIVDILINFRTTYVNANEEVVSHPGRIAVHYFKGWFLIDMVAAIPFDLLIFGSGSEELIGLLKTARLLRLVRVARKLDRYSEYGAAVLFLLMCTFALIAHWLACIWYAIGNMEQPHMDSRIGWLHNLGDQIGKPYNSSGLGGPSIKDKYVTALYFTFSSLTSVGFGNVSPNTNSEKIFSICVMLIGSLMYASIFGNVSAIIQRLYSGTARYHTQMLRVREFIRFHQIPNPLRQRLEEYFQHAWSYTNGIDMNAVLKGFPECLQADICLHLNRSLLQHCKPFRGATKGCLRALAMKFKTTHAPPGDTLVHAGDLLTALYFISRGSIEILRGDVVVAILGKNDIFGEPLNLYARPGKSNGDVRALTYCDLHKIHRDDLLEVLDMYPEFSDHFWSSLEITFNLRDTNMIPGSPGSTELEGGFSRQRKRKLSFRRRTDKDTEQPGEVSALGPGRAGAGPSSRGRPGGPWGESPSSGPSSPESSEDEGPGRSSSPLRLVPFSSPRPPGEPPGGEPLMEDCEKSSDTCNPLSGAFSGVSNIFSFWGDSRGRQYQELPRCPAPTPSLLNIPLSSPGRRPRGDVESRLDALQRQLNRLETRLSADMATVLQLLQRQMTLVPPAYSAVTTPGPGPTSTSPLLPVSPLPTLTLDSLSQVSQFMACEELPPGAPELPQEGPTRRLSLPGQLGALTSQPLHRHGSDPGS
row,SMILES,"hERG current change (%, negative = inhibition) at 10uM"
1,O=C(COC(=O)CNC(=O)c1sc2ccccc2c1Cl)Nc1c(Cl)cc(Cl)cc1Cl,15.6%
2,O=C(CCN1CCN(c2ccc(F)cc2)CC1)Nc1ccc(F)cc1,-56.8%
3,CCOC(=O)c1cccc(NC(=O)/C(=C\c2ccccc2)NC(=O)c2ccccc2Cl)c1,3.62%
4,CN1CCN(c2ccc(NC(=O)COc3cccc4ccccc34)cc2)CC1,-65.4%
5,O=C(CN1C(=O)C(c2ccc(F)cc2)=NC12CCCC2)Nc1ccc(F)cc1,-5.39%
6,O=C(NCCN1CCN(S(=O)(=O)c2ccc([N+](=O)[O-])cc2)CC1)C(=O)Nc1ccccc1,13.5%
7,COc1ccc(NC(=O)c2csc3c2CCCCC3)c(OC)c1,-6.93%
8,CCN(CC)CCCNC(=O)CCn1nc(-c2ccccc2)ccc1=O,-56.8%
9,CCOc1ccccc1NC(=O)N1CCC(NC(=O)c2ccccc2C)CC1,-1.06%
10,O=C(O)C(=O)O.OC(COCc1ccco1)CN1CCN(c2ccccc2)CC1 (centres unmarked),-24.8%
11,O=C(CCc1c[nH]c2ccccc12)N/N=C/c1ccc2c(c1)OCO2,6.33%
12,CCC(C)(C(=O)NC1CCCCC1)N(C)C(=O)c1ccccn1 (centres unmarked),2.9%
13,CCOc1ccc2c(c1)-c1c(ssc1=S)C(C)(C)N2,4.44%
14,N#CC1CCCc2c1[nH]c1ccc([N+](=O)[O-])cc21 (centres unmarked),12.5%
15,CCOC(=O)c1oc2cccc(O)c2c1CN1CCOCC1.Cl,-17.1%
16,CN(C)CCN1C(=O)C2C3C=CC(C3)C2C1=O (centres unmarked),20.6%
17,Cc1cc(C)c(C(=O)O)c(Cl)n1,5.94%
18,CC(C)NC(=O)COc1coc(CN2CCN(Cc3ccccc3)CC2)cc1=O,11.9%
19,CCc1ccc(-c2csc3ncn(CC(=O)NCc4ccco4)c(=O)c23)cc1,-4.39%

row,SMILES,"hERG current change (%, negative = inhibition) at 10uM"
1,CSc1ccc(CN2CCN(C(=O)COc3ccc(C)cc3)CC2)cc1.O=C(O)C(=O)O,-60.4%
2,CCCCN(CCCC)CC(O)Cn1c2ccccc2c(=O)c2ccccc21 (centres unmarked),-68%
3,O=C(NNC(=O)c1ccc(Br)s1)NC1CCCCC1,28.1%
4,COc1cccc(C(c2nnnn2Cc2ccc(F)cc2)N2CCC(C(N)=O)CC2)c1OC (centres unmarked),-24.8%
5,CC1CCN(c2ccc(C(=O)Nc3ccc4c(c3)OCO4)cc2[N+](=O)[O-])CC1,7.17%
6,CCOc1ccc(OCCC(=O)OCC(=O)NCc2ccc(Cl)cc2)cc1,8.85%
7,CCCc1nnc(SCC(=O)O)n1/N=C/c1ccc2c(c1)OCO2,-7.5%
8,Cc1ccc(C)c(S(=O)(=O)N2CCCCC2CCNC(=O)C(=O)NCc2ccco2)c1 (centres unmarked),-21.8%
9,CCN(C(=O)COC(=O)CNC(=O)c1ccc(C)s1)c1ccccc1,16.5%
10,C=CCOc1ccccc1CNc1cccc(F)c1,14.2%
11,CCN1C(=O)C(CC(=O)Nc2ccc(OC)cc2)N(CCc2ccccc2)C1=S (centres unmarked),-1.28%
12,COc1ccc(N2CCN(Cc3nc(N)nc(Nc4ccc(C)c(Cl)c4)n3)CC2)cc1,-63.1%
13,Cc1nnc(SCC(=O)Nc2ccc(N3CCOCC3)cc2)o1,10.3%
14,Cc1cc(NC(=O)Nc2ccc(Cl)cc2)n(C(C)(C)C)n1,17.7%
15,CCCN1CNC(=S)N(c2cccc(C)c2)C1,17%
16,N=c1c(C(=O)NCC2CCCO2)cc2c(=O)n3ccccc3nc2n1Cc1ccc(F)cc1 (centres unmarked),-80%
17,O=C(O)CCn1c(=S)n(CCC(=O)O)c2ccccc21,-1.59%
18,CCCN1CCN(C2CCCCC2NS(=O)(=O)c2ccc(Cl)cc2)CC1 (centres unmarked),-63.4%
19,CN1CCc2c(sc(NC(=O)Cc3ccccc3)c2C#N)C1.Cl,-7.24%

row,SMILES,"hERG current change (%, negative = inhibition) at 10uM"
1,O=C(Nc1ccc(Cl)cc1)c1ccc2c(=O)n3c(nc2c1)CCCCC3,-32.5%
2,COc1ccc(C(=O)NC2CC2)cc1OC1CCN(Cc2cc(C)c(C)cc2C)CC1,-83.1%
3,Cc1ccc(C)c(C(=O)COC(=O)c2cc(Cl)nc3ccccc23)c1,26.4%
4,CCC1(c2ccc(F)cc2)NC(=O)N(CC(=O)N2c3ccccc3NC(=O)CC2C)C1=O (centres unmarked),-58.4%
5,CCCCOC(=O)C(C)Sc1n[nH]c(=O)[nH]c1=O (centres unmarked),-5.93%
6,O=C(c1ccc2nc(N3CCOCC3)sc2c1)N1CCC(Cc2ccccc2)CC1,-63.2%
7,Cc1c(C(=O)N(Cc2cccs2)C2CCS(=O)(=O)C2)oc2ccccc12 (centres unmarked),-50.2%
8,CC(C)Cn1c(N)c(C(=O)COC(=O)c2ccc(O)cc2)c(=O)n(C)c1=O,-10.6%
9,Cc1ccc(C(=O)N2CCN(c3ccccn3)CC2)cc1Cl,-3.65%
10,O=[N+]([O-])c1cc(/C=N/n2cnnc2)ccc1N1CCCC1,-38.7%
11,Cc1cccc(-n2ncc3c2CCCC3NC(=O)CCc2ccncc2)c1C (centres unmarked),4.95%
12,CCOc1ccc2nc(SCC(=O)NCc3ccccc3)[nH]c2c1,2.63%
13,CN(Cc1nc(-c2ccccc2)no1)C(=O)c1ccc2c(c1)OCO2,-20.5%
14,CCOc1ccc(C(=O)C2CCN(CC(=O)Nc3ccccc3N3CCOCC3)CC2)cc1,-53.6%
15,COc1ccc(Oc2nnc(-c3ccc(C)cc3)c3ccccc23)cc1,5.64%
16,O=C(CCc1ccccc1)NCCCN1CCOCC1,12.3%
17,Cc1ccc(NC(=O)NC(=O)CN2CCC(C(N)=O)CC2)c(C)c1,12%
18,CC(=O)OC[C@]1(OC(C)=O)C[C@@]23CC[C@H]4[C@@](C)(CCC[C@@]4(C)C(=O)O)[C@@H]2CC[C@@H]1C3,4.84%
